The values below come from PubChem BioAssay (NCATS).

The structures appear in SMILES notation. Unmarked numbers belong to inactive results. Inconclusive results are not listed. Calls of active or inactive are those of the source. The call rests on the fitted dose curve; in most records, active means well fitted curve in the direction sought with a large enough effect; inconclusive means small, poorly fitted or top-dose-only effect, or another doubt; inactive means no such curve, though single readings can be large; an effect the other way counts as inactive or inconclusive.

Assay [1] can be described thus: Cellular Toxicity (caspase-3) H-4-II-E (AID 663).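 Further: cells exposed to compound for 16 hr before readout; 0% = DMSO basal and 100% = 100 µM tamoxifen.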 The essentials:
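Apoptosis induction is scored as increased luminescence from caspase 3/7 substrate cleavage in rat hepatoma H-4-II-E cells exposed to compound for 16 hr. Activity is scaled between DMSO and 100 uM tamoxifen.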

The nature of assay [2]: Cellular Toxicity (caspase-3) Hek293 (AID 664).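 Further: cells exposed to compound for 16 h at 37 °C before readout.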 The essentials: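 HEK293 cells were exposed to compounds in complete medium for 16 hr at 37 °C, then caspase-3/7 activity was read by Caspase-Glo 3/7 luminescence after 20 min at room temperature. Data normalized to DMSO and 100 uM tamoxifen; AC50 from Hill fits.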
The nature of assay [3]: Cellular Toxicity (caspase-3) N2a (AID 665).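 Further: compound exposure lasted 16 h at 37 °C before readout.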 The essentials:
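Mouse N2a neuroblastoma cells (1500/well) were treated with compounds for 16 h at 37 °C, then caspase-3/7 activity was read by Caspase-Glo luminescence after 1 h at room temperature. Data were normalized to DMSO and 10 uM staurosporine; AC50 from Hill fits.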

Assay [4] is described as follows: Cellular Toxicity (caspase-3) NIH 3T3 (AID 666).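 Further: caspase signal read after 16 h compound exposure; 0% = DMSO basal and 100% = 100 µM tamoxifen stimulation.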 In outline:
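Mouse NIH 3T3 fibroblasts (1000 cells/well) were treated with compound for 16 hr at 37°C in complete medium; caspase-3/7 activity was read by Caspase-Glo luminescence. Normalized to DMSO and 100 uM tamoxifen; AC50 from Hill fits.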

Assay [5] in a line: Cellular Toxicity (caspase-3) Renal Proximal Tubule (AID 667).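 Further: cells exposed to compound for 16 hours at 37 °C before detection; 0% = DMSO basal and 100% = 10 µM staurosporine.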 The essentials:
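Caspase 3/7 activation measured by luminescent aminoluciferin release in primary rat proximal tubule cells after 16 hr compound exposure at 37 °C. AC50 from Hill-fitted concentration-response, scaled between DMSO and 10 uM staurosporine.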

In assay [6] the target is Cytochrome P450 3A4 (Homo sapiens) (UniProt P08684). Put plainly: qHTS Assay for Inhibitors and Substrates of Cytochrome P450 3A4 (AID 884). Further: series mostly up to about 57 µM; on the % scale 0 is the no-effect control and ±100 the full control effect; nearly all actives have a fitted effect of over 50% in size. The essentials:
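20 nM human CYP3A4 with 25 uM Luciferin-PPXE (at KM) in 200 mM KPO4, preincubated 10 min with compound; NADPH regeneration started a 60 min RT reaction. Luciferin detected by luminescence, normalized to 57 uM ketoconazole as full inhibition.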
A general note: Quantitative high-throughput screening tests each substance at several concentrations.

In assay [7] the target is Cytochrome P450 2D6 (Homo sapiens) (UniProt P10635). Put plainly: qHTS Assay for Inhibitors and Substrates of Cytochrome P450 2D6 (AID 891).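 Further: luciferin methyl ether substrate demethylated by CYP2D6 with NADPH regeneration; on the % scale 0 is the no-effect control and ±100 the full control effect; nearly all actives have a fitted effect of over 60% in size.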 In outline: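 Human CYP2D6 (5 nM) with 30 uM Luciferin-ME EGE (at Km) in 100 mM KPO4, compound preincubated 10 min, then NADPH regeneration system for 60 min at room temperature. Luciferin read by luminescence; normalized to 1.43 uM quinidine.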

Assay [8] addresses Guanine nucleotide-binding protein G(i) subunit alpha-1 (Homo sapiens) (UniProt P63096). Briefly: qHTS Assay for Inhibitors of RGS12 GoLoco Motif Activity (Green Fluorophore) (AID 879).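 Further: 0% = labeled peptide with Gαi1 and full inhibition = labeled peptide alone without protein; negative values mean loss of peptide binding seen as reduced polarization.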 The text has this: Assay Overview: NIH Molecular Libraries Screening Centers Network [MLSCN] NIH Chemical Genomics Center [NCGC] MLSCN Grant: NS053754-01 Assay Provider: Siderovski, David P, University of North Carolina at Chapel Hill G-protein-coupled receptors (GPCRs) are major targets for drug discovery. The regulator of G-protein signaling (RGS)-protein family has important roles in GPCR signal transduction. RGS proteins contain a conserved RGS-box, which is often accompanied by other signaling regulatory elements. RGS proteins accelerate the deactivation of G proteins to reduce GPCR signaling; however, some also have an effector function and transmit signals. […] Inhibitors of the binding are detected by a decrease in the fluorescence polarization (FP) of the fluorophore. […]
Assay Protocol: Reagents/Controls: Assay Buffer: 10 mM Tris-HCl, 150 mM NaCl, 0.1 mM GDP (prepared fresh), and 0.05% NP40 at pH 7.5. […] The plates were incubated for 10 min at room temperature, and then read on ViewLux (Perkin-Elmer) High-throughput CCD imager using FITC polarization filter sets for the fluorescein-labeled decapeptide probe.During dispense, reagent bottles were kept submerged into 4 deg C water bath and all liquid lines were covered with aluminum foil to minimize probe and protein degradation. […]

The target in assay [9] is Cytochrome P450 2C9 (Homo sapiens) (UniProt P11712). Briefly: qHTS Assay for Inhibitors and Substrates of Cytochrome P450 2C9 (AID 883). Further: nearly all actives have a fitted effect of over 60% in size. Further: potency means the concentration at half of the fitted maximal effect. On activity change, negative = inhibition: on the % scale 0 is the no-effect control and ±100 the full control effect. The essentials: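 Luminescent read-out of deoxyluciferin hydroxylation, normalized to 57uM sulphaphenazole (AC100). Reaction: 10nM enzyme, 100uM Luciferin-H (equal to KM), 25mM KPO4, 10 min compound preincubation, then 60 min with NADPH regeneration, both at 37C.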

In assay [10] the target is Cytochrome P450 3A4 (Homo sapiens) (UniProt P08684). Briefly: qHTS Assay for Activators of Cytochrome P450 3A4 (AID 885). Further: nearly all actives have a fitted effect of over 65% in size. The essentials:
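Signal was normalized against complete inhibition by 57 uM ketoconazole. The reaction used 20nM CYP3A4 with 25uM Luciferin-PPXE, 10-min compound preincubation and a 60-min NADPH-supported step at RT.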

Sequence of Cytochrome P450 3A4 (Homo sapiens) (P08684 whole entry, looked up): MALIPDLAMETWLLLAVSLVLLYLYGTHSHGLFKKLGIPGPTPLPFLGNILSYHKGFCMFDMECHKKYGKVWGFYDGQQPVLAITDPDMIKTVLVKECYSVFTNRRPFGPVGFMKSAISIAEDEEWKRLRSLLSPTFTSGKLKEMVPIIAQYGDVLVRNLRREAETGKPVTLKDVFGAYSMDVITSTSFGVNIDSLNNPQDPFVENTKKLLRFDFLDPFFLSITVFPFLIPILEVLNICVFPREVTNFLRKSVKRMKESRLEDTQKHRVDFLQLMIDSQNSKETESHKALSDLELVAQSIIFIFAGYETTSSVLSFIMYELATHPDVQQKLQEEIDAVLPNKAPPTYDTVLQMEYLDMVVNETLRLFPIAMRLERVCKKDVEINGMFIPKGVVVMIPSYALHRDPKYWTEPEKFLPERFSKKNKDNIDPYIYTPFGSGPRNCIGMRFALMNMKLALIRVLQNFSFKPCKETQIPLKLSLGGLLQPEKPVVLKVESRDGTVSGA
Sequence of Cytochrome P450 2C9 (Homo sapiens) (P11712 whole entry, looked up): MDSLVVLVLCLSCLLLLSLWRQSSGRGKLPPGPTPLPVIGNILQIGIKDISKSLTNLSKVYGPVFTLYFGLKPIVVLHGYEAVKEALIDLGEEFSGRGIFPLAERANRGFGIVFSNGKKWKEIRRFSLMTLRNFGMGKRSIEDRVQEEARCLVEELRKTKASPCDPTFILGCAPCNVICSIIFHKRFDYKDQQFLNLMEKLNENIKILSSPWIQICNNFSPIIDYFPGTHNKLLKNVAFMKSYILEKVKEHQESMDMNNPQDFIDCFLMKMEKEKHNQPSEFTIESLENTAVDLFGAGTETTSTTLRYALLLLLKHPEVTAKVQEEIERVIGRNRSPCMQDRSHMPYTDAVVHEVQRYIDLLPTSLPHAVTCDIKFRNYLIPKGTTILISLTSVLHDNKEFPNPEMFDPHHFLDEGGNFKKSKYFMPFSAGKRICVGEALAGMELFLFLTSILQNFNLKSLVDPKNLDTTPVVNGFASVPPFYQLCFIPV
Sequence of Cytochrome P450 2D6 (Homo sapiens) (P10635 whole entry, looked up): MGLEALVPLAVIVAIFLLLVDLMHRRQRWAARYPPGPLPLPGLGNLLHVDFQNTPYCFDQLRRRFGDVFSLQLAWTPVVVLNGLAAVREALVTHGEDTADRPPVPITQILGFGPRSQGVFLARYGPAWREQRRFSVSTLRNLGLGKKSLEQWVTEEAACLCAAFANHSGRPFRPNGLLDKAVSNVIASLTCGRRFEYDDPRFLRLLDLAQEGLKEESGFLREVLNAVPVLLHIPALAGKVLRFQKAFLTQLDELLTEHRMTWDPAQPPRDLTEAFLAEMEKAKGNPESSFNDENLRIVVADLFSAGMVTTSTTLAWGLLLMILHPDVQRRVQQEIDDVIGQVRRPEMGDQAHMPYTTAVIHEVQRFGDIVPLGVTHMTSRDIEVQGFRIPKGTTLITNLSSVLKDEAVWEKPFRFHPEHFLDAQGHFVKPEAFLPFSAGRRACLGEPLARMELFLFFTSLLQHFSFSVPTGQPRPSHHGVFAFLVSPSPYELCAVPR
Sequence of Guanine nucleotide-binding protein G(i) subunit alpha-1 (Homo sapiens) (P63096 whole entry, looked up): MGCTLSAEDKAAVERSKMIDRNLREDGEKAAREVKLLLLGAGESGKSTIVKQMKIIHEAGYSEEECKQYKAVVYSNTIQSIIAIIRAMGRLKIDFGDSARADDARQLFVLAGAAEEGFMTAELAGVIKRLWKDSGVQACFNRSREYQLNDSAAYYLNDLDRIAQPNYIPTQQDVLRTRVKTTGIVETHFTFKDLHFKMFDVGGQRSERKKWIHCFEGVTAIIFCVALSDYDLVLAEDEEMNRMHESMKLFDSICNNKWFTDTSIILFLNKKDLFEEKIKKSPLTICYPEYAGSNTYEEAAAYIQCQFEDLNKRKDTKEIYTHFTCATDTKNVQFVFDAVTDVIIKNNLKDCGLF

On to `C=Cc1ccccc1`, for which the outcome in assay [1], in assay [2], in [3], in assay [4], in assay [5] and in assay [6] was inactive.
Consider `CN(C)Cc1ccccc1`, for which the compound was classed as inactive in assay [1], in [2], in [3], in assay [4], in [5] and in [6].
On to `O=C(O)CC(O)(CC(=O)O)C(=O)O`, for which the call in assay [1], in assay [2], in assay [3], in assay [4], in assay [5] and in assay [6] was inactive.
In the case of `COc1ccc2[nH]c(=O)c3c(c2c1)OC(C)(C)C=C3`, the outcome in [6] and in [7] was inactive.
Turning to `C1CNCCN1`, the compound was called inactive in assay [6].
With `NCCCC(=O)O`, the compound was classed as inactive in assay [8], in assay [6] and in assay [7]. Further, in assay [9], the Potency entry was “inactive”.
As to `CC(=O)C1=C(O)C=C2Oc3c(C(C)=O)c(O)c(C)c(O)c3[C@]2(C)C1=O`, the Potency in assay [9] is 6.3 nM (active). In addition, the compound was classed as inactive in assay [10] and in [7].
On to `O=C(O)c1cc2ccccc2c(Cc2c(O)c(C(=O)O)cc3ccccc23)c1O`, for which the activity change, negative = inhibition in [9] was -15.3% [at 11.4 µM]; in [7], 6.29% [at 11.4 µM].
For `Cc1ccc(OC[C@H](O)[C@H](C)NC(C)C)c2c1CCC2`, the result in assay [8] and in [10] was inactive.
`COC(C)=O`: the compound was classed as inactive in assay [1], in assay [2], in assay [3], in assay [4], in assay [5] and in [6].
With `CN(C)CCCn1cc(C2=C(c3c[nH]c4ccccc34)C(=O)NC2=O)c2ccccc21`, in assay [10], the result was inactive.
`CCCCCCCCCCCCCCCC(=O)OC/C=C(C)/C=C/C=C(C)/C=C/C1=C(C)CCCC1(C)C`: the call in assay [6] was inactive.
For `CCCCCCCCCC(=O)O`, the compound was called inactive in [1], in assay [2], in assay [3], in assay [4], in assay [5] and in assay [6].
In the case of `CN[C@H]1CC[C@@H](c2ccc(Cl)c(Cl)c2)c2ccccc21`, the compound was classed as inactive in assay [10].
In the case of `COC1=CC(=O)C[C@@H](C)[C@@]12Oc1c(Cl)c(OC)cc(OC)c1C2=O`, in assay [9], the Potency result was “inactive”. In assay [7], the call was inactive.
